Sampled rows, rich in hits. Any-hit rate of the full collection: about 8%.
KB-3-1 tox – kills parental KB-3-1 adenocarcinoma cells; KB-3-1 viability, CellTiter-Glo ATP luminescence, 72 h; Potency, µM (top dose mostly 46.1 µM), hits mostly cytotoxic; AID 1347075; hit rate 1.4% among 400,000; note: % is set by controls: 0 for no effect and ±100 for the full control effect; nearly all actives have a fitted effect of over 60% in size
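72 h, 37 °C compound treatment of KB-3-1 parental cells; CellTiter-Glo added, 10 min, luminescence read. Data corrected against DMSO-only plates and normalized before curve fitting.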
SW480 rereplic – inducers of DNA re-replication in SW480 colon cancer cells; Potency, µM (highest dose often 46.1 µM), inactives show at the highest dose re-replication activation, hits mostly activators; SW480 DNA re-replication, Hoechst DNA content imaging, 48 h; hit rate 1.8% among 340,000; note: % of control where 0% means no effect; nearly all actives have a fitted effect of over 55% in size
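DNA re-replication was detected as more nuclei of elevated Hoechst intensity after 48 hr exposure to compound (23 nL pinned per well of 250 cells).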
MCF10A rerep – DNA re-replication induction in MCF 10a cells. MCF 10A DNA re-replication, Hoechst nuclear intensity, 48 h. Potency, µM (top dose mostly 46.1 µM), inactives show top-dose activity, positive = re-replication, most hits filed as activators. hit rate 2.9% among 350,000. AID 624296; note: % of control where 0% means no effect; nearly all actives have a fitted effect of over 50% in size
HT1080 IDH1KD tx – toxicity to HT-1080 IDH1 knockdown cells (counter line). Potency, µM (doses to about 46.1 µM), without a hit: top-dose activity, negative = toxicity, most hits filed as cytotoxic. AID 686971. HT-1080 IDH1 knockdown viability, ATP luminescence, 48 h. hit rate 2% among 360,000;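 note: 0% = DMSO wells and -100% = cell-free medium wells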
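Using the IDH1-knockdown HT-1080 line run in the same batch and compound series as the NT line, viability after 48 h at 37 °C was determined by CellTiter-Glo luminescence and expressed as % activity.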
HT1080NT lethal – kills 2HG-producing HT-1080-NT fibrosarcoma cells; Potency, µM (series often up to 46.1 µM), without a hit: top-dose activity, negative = less viability, actives largely listed as cytotoxic; HT-1080-NT fibrosarcoma viability, CellTiter-Glo ATP luminescence, 48 h; hit rate 1.6% among 360,000;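 note: NT is the 2HG producing partner of a matched IDH1 knockdown line; 0% = DMSO-treated cells and -100% = media-only wells without cells; nearly all actives have a fitted effect of over 55% in size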
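Fibrosarcoma NT cells, 750 per well in 5% FBS RPMI, were exposed to compound for 48 hours. Viability: CellTiter-Glo luminescence.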
KB-V1 MDR tox – KB-V1 MDR subline cytotoxicity | KB-V1 MDR cells viability, CellTiter-Glo, 72 h | hit rate 3.4% among 400,000 | AID 1347076 | Potency, µM (titrated, usually from 46.1 µM), most hits filed as cytotoxic; note: % is set by controls: 0 for no effect and ±100 for the full control effect; nearly all actives have a fitted effect of over 60% in size
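In this primary screen, KB-V1 cells overexpressing P-gp are incubated with library compounds (lowest to highest concentration) for 72 h at 37 degrees C before a luminescent ATP viability read.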
* = called active by the depositor; i = inactive; ? = inconclusive; . = no result given. Calls come from the whole dose curve; as a rule, active = well fitted curve in the direction sought with a large enough effect; inconclusive = small, poorly fitted or top-dose-only effect, or another doubt; inactive = no such curve, though single readings can be large; an effect the other way counts as inactive or inconclusive. Potency is the fitted concentration of half-maximal effect.

SMILES	KB-3-1 tox	SW480 rereplic	MCF10A rerep	HT1080 IDH1KD tx	HT1080NT lethal	KB-V1 MDR tox
Cc1ccc(C(=O)Nc2onc3c2CCCC3)cc1	i	.	.	.	.	i
CC(C)c1ccc(NC(=O)c2cn(C3CCCC3)c(=O)c3c2c2ccccc2n3C)cc1	i	.	.	.	.	i
CCOC(=O)NC(=O)CSc1nnnn1-c1ccc(Cl)cc1	i	5.2µM*	1.8µM*	0%	11%	i
Cc1cc[n+](CCC2CCCCC2)c2ccccc12	2.1µM*	.	.	.	.	i
CC(C)(C)NNC(=S)Nc1cccc(C(F)(F)F)c1	i	9%	27%	10µM*	-22%	i
O=C(N/N=C/c1ccc(O)c(Br)c1)c1cc2c(ccc3ccccc32)o1	i	?	?	26%	-1%	i
COc1ccc(-n2cc(-c3ccccc3)c3c(SC(C)C(C)=O)ncnc32)cc1 (stereo not drawn)	i	.	.	.	.	?
CCc1sc(C(=O)NCc2cc(C)n(C)n2)cc1Br	i	?	-2%	16µM*	?	i
Cc1ccc(C(O)c2nccn2C)o1 (stereo not drawn)	i	10%	5.8µM*	-6%	-2%	i
CCc1ccc(NS(=O)(=O)c2cc(Br)cc3c2N(C(C)=O)CC3)cc1	i	.	.	.	.	i
O=C1NC(=Nc2ccccc2)SC1Cc1ccccc1 (stereo not drawn)	i	5.8µM*	-5%	0%	1%	i
CCC1=NN(C(=O)Cc2ccccc2)C(O)(c2ccncc2)C1 (stereo not drawn)	i	0%	-4%	10%	6%	i
CCC(C)(C(=O)NC1CCCCC1)N(Cc1ccco1)C(=O)c1ccc2c(c1)OCO2 (stereo not drawn)	i	-2%	0%	-5%	-1%	12µM*
COc1ccc(OC)c(CN2CCN(CCc3ccccc3)C(CCO)C2)c1 (stereo not drawn)	i	-13%	1%	0%	6%	i
Cc1ccc(OCCn2c(-c3ccc(Br)cc3)nc3ccccc3c2=O)cc1C	i	.	.	.	.	i
CCC1(c2ccccc2)ON(c2c(Br)cccc2Br)C1=O (stereo not drawn)	i	?	12µM*	18µM*	?	?
O=C(NCc1cccc(OC(F)(F)F)c1)c1cccc2c1C(=O)c1ccc(-c3ccc(F)cc3OCc3ccccc3)cc1S2(=O)=O	i	2%	46%	6%	2%	i
CC(NC(=O)c1cccc(Cn2cc([N+](=O)[O-])cn2)c1)c1ccc(C(C)(C)C)cc1 (stereo not drawn)	i	0%	?	?	-1%	21µM*
CC(=O)N1CCN(c2ccc(NCc3ccc(F)cc3)cc2)CC1	i	3%	-1%	5%	9%	i
CCOC(=O)N1CCN(c2cc(C)c(C(C)=O)cc2F)CC1	i	2%	15%	6%	3%	i
CCOc1cc(-c2nc(-c3ccccc3)c(-c3cc([N+](=O)[O-])ccc3C)[nH]2)ccc1O	i	21%	5%	-27%	-24%	18µM*
CC1C(=O)C(C)C(c2cc(Br)ccc2O)NC1c1cc(Br)ccc1O (stereo not drawn)	?	?	23µM*	?	13µM*	?
COC(=O)c1ccn(-c2nc(-c3ccc(Cl)cc3)cc(C(F)(F)F)n2)n1	i	.	.	.	.	i
O=C(CO)N/N=C/c1c2ccccc2cc2ccccc12	i	3%	25%	?	0%	i
Cc1sc2ncnc(SCC(=O)NC3CC3)c2c1C	i	-11%	-3%	-2%	-1%	21µM*
CCOC(=O)C(=O)Nc1ccc(S(=O)(=O)Nc2nccs2)cc1	i	?	-4%	9%	0%	?
Cc1cc(-c2nc(C)c(C(=O)NN)s2)no1	i	?	18µM*	?	?	i
O=c1cc(NCCO)c2ccccc2o1	i	-80%	-1%	14%	0%	i
Cc1cc2c(C)cc(=O)oc2c2c1NCCC2	i	?	13µM*	-30%	-4%	i
